Assay results as given in PubChem BioAssay AID1159580 (chemical genetic matrix, 2015).
Screen size: about 5,500 compounds; about 2,000 (36%) were called active. Another 18% or so got no clear call; they are omitted. Cut-off read from the data, not from the text of the source: active = normalized growth mostly below about 0.91 (no sharp cut-off); inconclusive = no clear call, values can overlap the other calls; inactive = mostly above about 0.92. The list shows a part of the results.

Assay: chemical genetic growth profiling, strain panel (AID 1159580);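 note: tested at 20 µM; growth read once vehicle control cultures reached saturation at 30 °C; 1 = growth at the plate median or of vehicle wells; lower values mean less growth of the strain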
Conditions: growth OD

Measured: normalized growth

CC(=O)O[C@H]1C[C@@]2(C)[C@@H](C[C@@H](O)C3[C@]2(C)CC[C@H]2[C@H](C)[C@H](O)CC[C@]32C)/C1=C(/CCC=C(C)C)C(=O)O (some centres undefined)
inactive: S. cerevisiae deletion strains, locus YJL187C, strain SWE1 (second series), active compounds read low 1.01 | S. cerevisiae deletion strains, locus YJL187C, strain SWE1, active compounds read low 1.04 | S. cerevisiae deletion strains, locus YJR043C, strain POL32, active compounds read low 1 | S. cerevisiae deletion strains, locus YJR066W, strain TOR1, active compounds read low 0.983 | S. cerevisiae deletion strains, locus YKL009W, strain mrt4, active compounds read low 0.99 | S. cerevisiae deletion strains, locus YKL068W, active compounds read low 1.01 | S. cerevisiae deletion strains, locus YKL085W, strain MDH1 (second series), active compounds read low 0.997 | S. cerevisiae deletion strains, locus YKL085W, strain MDH1, active compounds read low 0.997 | S. cerevisiae deletion strains, locus YKL160W, strain elf1, active compounds read low 1.07 | S. cerevisiae deletion strains, locus YKL190W, strain CNB1, active compounds read low 1.01 | S. cerevisiae deletion strains, locus YKR001C, strain vps1, active compounds read low 1.03 | S. cerevisiae deletion strains, locus YKR026C, strain gcn3, active compounds read low 1.01 | S. cerevisiae deletion strains, locus YKR091W, strain srl3, active compounds read low 1.03 | S. cerevisiae deletion strains, locus YLL001W, strain dnm1, active compounds read low 1.04 | S. cerevisiae deletion strains, locus YLL026W, active compounds read low 1.02 | S. cerevisiae deletion strains, locus YLL041C, strain sdh2, active compounds read low 1.02 | S. cerevisiae deletion strains, locus YLR027C, strain aat2, active compounds read low 1.01 | S. cerevisiae deletion strains, locus YLR039C, strain RIC1, active compounds read low 0.996 | S. cerevisiae deletion strains, locus YLR058C, strain SHM2, active compounds read low 1.04 | S. cerevisiae deletion strains, locus YLR102C, strain apc9, active compounds read low 1.02 | S. cerevisiae deletion strains, locus YLR113W, strain HOG1, active compounds read low 0.957 | S. cerevisiae deletion strains, locus YLR221C, strain rsa3, active compounds read low 1.06 | S. cerevisiae deletion strains, locus YLR258W, strain gsy2, active compounds read low 1.03 | S. cerevisiae deletion strains, locus YLR262C, strain YPT6 (second series), active compounds read low 0.991 | S. cerevisiae deletion strains, locus YLR262C, strain YPT6, active compounds read low 0.997 | S. cerevisiae deletion strains, locus YLR268W, strain sec22, active compounds read low 1.01 | S. cerevisiae deletion strains, locus YLR320W, strain mms22, active compounds read low 1.06 | S. cerevisiae deletion strains, locus YLR330W, strain CHS5, active compounds read low 1.01 | S. cerevisiae deletion strains, locus YLR342W, strain FKS1 (second series), active compounds read low 1.03 | S. cerevisiae deletion strains, locus YLR342W, strain FKS1, active compounds read low 1.04 | S. cerevisiae deletion strains, locus YLR357W, strain rsc2, active compounds read low 1.1 | S. cerevisiae deletion strains, locus YLR370C, strain arc18, active compounds read low 1.03 | S. cerevisiae deletion strains, locus YLR371W, strain rom2, active compounds read low 1.01 | S. cerevisiae deletion strains, locus YLR384C, strain iki3, active compounds read low 1.04 | S. cerevisiae deletion strains, locus YLR418C, strain cdc73, active compounds read low 1.05 | S. cerevisiae deletion strains, locus YML016C, strain PPZ1, active compounds read low 1 | S. cerevisiae deletion strains, locus YML032C, strain rad52, active compounds read low 1.02 | S. cerevisiae deletion strains, locus YML120C, strain ndi1, active compounds read low 1.05 | S. cerevisiae deletion strains, locus YML124C, strain tub3, active compounds read low 1.03 | S. cerevisiae deletion strains, locus YMR058W, strain fet3, active compounds read low 1.03 | S. cerevisiae deletion strains, locus YMR078C, strain ctf18, active compounds read low 1.02 | S. cerevisiae deletion strains, locus YMR125W, strain sto1, active compounds read low 1.04 | S. cerevisiae deletion strains, locus YMR129W, active compounds read low 1.02 | S. cerevisiae deletion strains, locus YMR205C, strain PFK2, active compounds read low 1.04 | S. cerevisiae deletion strains, locus YMR223W, strain ubp8, active compounds read low 1.05 | S. cerevisiae deletion strains, locus YMR231W, strain pep5, active compounds read low 1.02 | S. cerevisiae deletion strains, locus YMR307W, strain GAS1, active compounds read low 0.995 | S. cerevisiae deletion strains, locus YNL067W, strain RPL9B, active compounds read low 1.01 | S. cerevisiae deletion strains, locus YNL071W, strain lat1, active compounds read low 1.03 | S. cerevisiae deletion strains, locus YNL153C, strain GIM3, active compounds read low 1.02 | S. cerevisiae deletion strains, locus YNL183C, strain NPR1, active compounds read low 0.936 | S. cerevisiae deletion strains, locus YNL209W, strain ssb2, active compounds read low 1.03 | S. cerevisiae deletion strains, locus YNL233W, strain BNI4, active compounds read low 1.01 | S. cerevisiae deletion strains, locus YNL248C, strain rpa49, active compounds read low 1.05 | S. cerevisiae deletion strains, locus YNL250W, strain rad50, active compounds read low 1.03 | S. cerevisiae deletion strains, locus YNL271C, strain bni1, active compounds read low 1.02 | S. cerevisiae deletion strains, locus YNL298W, strain CLA4, active compounds read low 1.02 | S. cerevisiae deletion strains, locus YNL307C, strain MCK1, active compounds read low 1.03 | S. cerevisiae deletion strains, locus YNL322C, strain KRE1 (second series), active compounds read low 1.05 | S. cerevisiae deletion strains, locus YNR049C, strain mso1, active compounds read low 1.05 | S. cerevisiae deletion strains, locus YNR052C, strain pop2, active compounds read low 1.03 | S. cerevisiae deletion strains, locus YOL012C, strain htz1 1.07 | S. cerevisiae deletion strains, locus YOL147C, strain pex11, active compounds read low 1.04 | S. cerevisiae deletion strains, locus YOR001W, strain rrp6, active compounds read low 1.01 | S. cerevisiae deletion strains, locus YOR061W, strain CKA2, active compounds read low 0.999 | S. cerevisiae deletion strains, locus YOR069W, strain VPS5, active compounds read low 1.02 | S. cerevisiae deletion strains, locus YOR070C, strain gyp1, active compounds read low 1.03 | S. cerevisiae deletion strains, locus YOR080W, strain dia2, active compounds read low 1.04 | S. cerevisiae deletion strains, locus YOR083W, strain WHI5, active compounds read low 1.06 | S. cerevisiae deletion strains, locus YOR106W, strain vam3, active compounds read low 1.04 | S. cerevisiae deletion strains, locus YOR136W, strain idh2, active compounds read low 1.02 | S. cerevisiae deletion strains, locus YOR144C, strain elg1, active compounds read low 1.02 | S. cerevisiae deletion strains, locus YOR184W, strain ser1, active compounds read low 1.02 | S. cerevisiae deletion strains, locus YOR231W, strain MKK1, active compounds read low 0.956 | S. cerevisiae deletion strains, locus YOR265W, strain rbl2, active compounds read low 1.02 | S. cerevisiae deletion strains, locus YOR270C, strain vph1, active compounds read low 1 | S. cerevisiae deletion strains, locus YOR290C, strain snf2, active compounds read low 0.974 | S. cerevisiae deletion strains, locus YOR316C, strain cot1, active compounds read low 1.02 | S. cerevisiae deletion strains, locus YPL051W, strain arl3, active compounds read low 1.04 | S. cerevisiae deletion strains, locus YPL078C, strain atp4, active compounds read low 1.02 | S. cerevisiae deletion strains, locus YPL106C, strain sse1, active compounds read low 1.07 | S. cerevisiae deletion strains, locus YPL240C, strain hsp82, active compounds read low 1.03 | S. cerevisiae deletion strains, locus YPL256C, strain CLN2, active compounds read low 0.986 | S. cerevisiae deletion strains, locus YPR119W, strain clb2, active compounds read low 1.02 | S. cerevisiae deletion strains, locus YPR141C, strain kar3, active compounds read low 1.03 | S. cerevisiae deletion strains, locus YPR163C, strain tif3, active compounds read low 1.04 | S. cerevisiae deletion strains, locus YPR167C, strain met16, active compounds read low 1.03 | S. cerevisiae deletion strains, strain wtn01, active compounds read low 1.02 | S. cerevisiae strains, strain wild type, active compounds read low 1.01
